PubChem BioAssay
The source made the active and inactive calls.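 The calls were made as follows, unless noted: active = compounds lowering colon cancer cell viability after pretreatment blocking the GSK3B kinase; inactive = the rest.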

Columns and labels:
[1] = Wnt pathway potentiators raising nuclear beta-catenin – imaging, WNT3A-conditioned medium, mouse C2C12, NPC library, primary screen (AID 1117326; in the data active = nuclear beta-catenin stimulation mostly above about 4.2%, no sharp cut-off; inactive = mostly below about 10%; also: reference of the scale not given here); conditions: stronger effect = higher value
[2] = stimulators of insulin release from INS-1E, primary screen, cell-based, 5 mM glucose, NPC library (AID 1117329;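 active = compound raises insulin release from rat beta cells at 5 mM glucose, no numeric limit stated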; also: reference of the scale not given here); conditions: rat INS-1E insulin secretion, at 10 µM, stronger effect = higher value
[3] = growth inhibition of GSK3B-pretreated HCT116 cells – cell-based, CellTiter-Glo, 0.2 to 20 µM (AID 1117336); conditions: HCT116 viability after GSK3B inhibitor, at 20 µM, stronger effect = higher value
[4] = inhibition of endothelial tube formation, primary screen, imaging, VEGF stimulated, CD31 staining, tube area, NPC library (AID 1117340;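 active = compound that reduces growth-factor-driven endothelial tube area in a mixed cell culture, no cutoff stated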); conditions: VEGF-stimulated ADSC/ECFC co-culture, at 10 µM, stronger effect = higher value
[5] = GLP1 release stimulators, primary, NCI-H716, NPC library (AID 1117341;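 active = compound raises GLP1 secretion from the human gut endocrine cells, with no numeric limit stated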; also: reference of the scale not given here); conditions: NCI-H716 cells, at 10 µM, stronger effect = higher value
[6] = HCT116 colon cancer cell growth inhibition, primary screen, CellTiter-Glo luminescence, NPC library (AID 1117342;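 active = compounds that lower survival of HCT116 colon cancer cells in the luminescence readout, no numeric limit stated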); conditions: at 20 µM (top of the series)
[7] = reduced SW480 viability measured with CellTiter-Glo, NPC library, primary (AID 1117343;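 active = compounds that lower viability of the colon cancer cells in the luminescence readout, with no numeric limit stated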); conditions: CellTiter-Glo luminescence; at 20 µM (top of the series)
[8] = NPC library primary testing for decreased DLD-1 cell viability via CellTiter-Glo (AID 1117346;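 active = compounds that lower survival of DLD-1 colon cancer cells in the luminescence readout, no cutoff given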); conditions: DLD-1 viability, CellTiter-Glo luminescence; at 20 µM (top of the series)

Row | Compound | nuclear beta-catenin stimulation ([1]; at 10 µM) | nuclear beta-catenin stimulation ([1]; stimulation, at 2 µM) [%] | insulin secretion stimulation [2] | viability decrease [3] | tube area decrease [4] | GLP1 secretion stimulation [5] | inhibition of viability [6] | viability decrease (inhibition) [7] | viability decrease (inhibition) [8]
1 | CC(C)(C)NCC(O)COc1ccccc1OCC1CCCO1 (stereo unspecified) | -0.3% (inactive) | 2.1 | 5.4% (inactive) | -18.7% (inactive) | 34.3% (inactive) | -2.1% (inactive) | -6.3% (inactive) | 30% (inactive) | -6.9% (inactive)
2 | CCCCCCCCCCCCCCCC[n+]1ccccc1 | -2.9% (inactive) | 5.4 | 46% (active) | 56% (active) | 104% (active) | 72.8% (active) | 112% (active) | 112% (active) | 60.9% (active)
3 | CCCc1c2oc(C(=O)O)cc(=O)c2cc2c(=O)cc(C(=O)O)n(CC)c12 | -1.6% (inactive) | -1 | 2.6% (inactive) | 7.4% (inactive) | -19.4% (inactive) | -2.3% (inactive) | 18.2% (inactive) | 34.6% (inactive) | 15.2% (inactive)
4 | CN1CCC(N(Cc2cccs2)c2ccccc2)CC1 | -0.3% (inactive) | 5.8 | 26.2% (active) | 53.9% (active) | -3.7% (inactive) | 10% (inactive) | 49.3% (inactive) | 72.8% (active) | 13.1% (inactive)
5 | C[C@]12C=CC(=O)C=C1[C@@H](F)C[C@@H]1[C@@H]2[C@@H](O)C[C@@]2(C)[C@H]1CC[C@]2(O)C(=O)CO | -1.5% (inactive) | -0.6 | 0.8% (inactive) | -14.4% (inactive) | 11.3% (inactive) | -2.3% (inactive) | 5% (inactive) | 19.5% (inactive) | -6.1% (inactive)
6 | CC1(C)S[C@@H]2[C@H](NC(=O)C(C(=O)Oc3ccc4c(c3)CCC4)c3ccccc3)C(=O)N2[C@H]1C(=O)O (stereo partly specified) | 1% (inactive) | 0.4 | 4.4% (inactive) | -7.7% (inactive) | -2.6% (inactive) | -0.3% (inactive) | 1.5% (inactive) | 86% (active) | -6.9% (inactive)
7 | Cc1c(C(C)C)c(=O)n(-c2ccccc2)n1C | -0.3% (inactive) | -0.2 | -0.6% (inactive) | -2.5% (inactive) | -2.7% (inactive) | 0.4% (inactive) | -15.5% (inactive) | 36.6% (inactive) | 8.15% (inactive)
8 | CC12C=CC(=O)C=C1CCC1C2C(O)CC2(C)C1CCC2(O)C(=O)COP(=O)(O)O (stereo unspecified) | 1.1% (inactive) | 0.6 | 1.5% (inactive) | -38.5% (inactive) | -3.4% (inactive) | -2% (inactive) | 1.57% (inactive) | -2.1% (inactive) | -14.4% (inactive)
9 | O=C(Nc1ccc([N+](=O)[O-])cc1)Nc1ccc([N+](=O)[O-])cc1 | 3.2% (inactive) | 1.9 | -3.6% (inactive) | -7.9% (inactive) | 62.3% (active) | -0.9% (inactive) | -44.5% (inactive) | 44.3% (inactive) | -16.4% (inactive)
10 | NC(Cc1ccc([N+](=O)[O-])cc1)C(=O)O (stereo unspecified) | -0.2% (inactive) | 0 | -0.8% (inactive) | -7.7% (inactive) | -16.5% (inactive) | -0.7% (inactive) | -2.8% (inactive) | -1.7% (inactive) | -20.4% (inactive)
11 | COc1cc(C(=O)OC(COCCC(C)C)CN2CCOCC2)cc(OC)c1OC (stereo unspecified) | 0.4% (inactive) | 2.6 | 1.9% (inactive) | -9.2% (inactive) | 0.7% (inactive) | 13.1% (inactive) | 18.4% (inactive) | 39.2% (inactive) | 2.2% (inactive)
12 | c1ccc(C(O[C@H]2CCCN(CCc3ccc4c(c3)OCO4)C2)c2ccccc2)cc1 | 0.9% (inactive) | 1.5 | 5.45% (inactive) | 100% (active) | -6.8% (inactive) | 0.6% (inactive) | 96.3% (active) | 101% (active) | 90.1% (active)
13 | COc1cc(OC)nc(O[C@H](C(=O)O)C(OC)(c2ccccc2)c2ccccc2)n1 | 2.7% (inactive) | -0.4 | 1% (inactive) | 1.1% (inactive) | -16.9% (inactive) | 3.3% (inactive) | 1.2% (inactive) | 6.1% (inactive) | 2.4% (inactive)
14 | COc1ccc2cc1Oc1cc3c(cc1OC)CC[N+](C)(C)[C@H]3Cc1ccc(cc1)Oc1c(OC)c(OC)cc3c1[C@@H](C2)[N+](C)(C)CC3 | 0.3% (inactive) | -0.1 | 0.65% (inactive) | 13.2% (inactive) | 3.3% (inactive) | 2.3% (inactive) | 7.8% (inactive) | 14% (inactive) | 6.2% (inactive)
